From PubChem BioAssay AID1566 (Sanford-Burnham Center for Chemical Genomics, 2009)
Out of some 290,000 compounds screened, about 1,800 (0.62%) were called active. Rule as the data show it: active = inhibition above about 50%; inactive = the rest. This excerpt belongs to a sample that is enriched for actives.

Assay: NOD2 signaling inhibitors, cell-based, luminescence, uHTS, HEK293 (AID 1566)
Conditions: HEK293 NOD2/NF-kB luciferase reporter, at 4 µM, stronger effect = higher value
With `C=C1CCC[C@]2(C)C[C@H]3OC(=O)C(CNC(C)(CO)CO)[C@H]3CC12` (stereo partly specified) the inhibition was 3.4% (inactive).
For `Cc1c(Br)c([N+](=O)[O-])nn1CC(=O)Nc1ccc2nc3n(c(=O)c2c1)CCCC3`, the inhibition was 17.3% (inactive).
In the case of `Brc1ccc2ncnc(NCc3ccccc3)c2c1`, the inhibition was 79% (active).
With `Nc1cc(S(=O)(=O)N2CCCCC2)ccc1N1CCOCC1` the inhibition was 9.9% (inactive).
In the case of `COc1cccc(-c2nc3c(c(SCC(=O)N4CCOCC4)n2)Cc2c(CO)cnc(C)c2O3)c1`, the inhibition was 52.5% (active).
For `O=C(NCCN1CCOCC1)c1ccc(Cl)c(Cl)c1`, the inhibition was -11.3% (inactive).
For `COc1ccc(Oc2nc3c(c(=O)n(C)c(=O)n3C)n2C)cc1`, the inhibition was 26.2% (inactive).
In the case of `COC(=O)C1CC(Cl)CN1c1ncc(C(F)(F)F)cc1Cl` (stereo unspecified), the inhibition was 17.1% (inactive).
For `COCc1cc(C)nc(SCC(=O)Nc2cc(C(F)(F)F)ccc2N2CCOCC2)c1C#N`, the inhibition was 58.6% (active).
For `CC(=O)Nc1ccc(S(=O)(=O)N2CCN(CC(=O)NC3CCCC3)CC2)cc1`, the inhibition was -8.9% (inactive).
In the case of `Cc1onc(-c2ccccc2)c1NC(=O)N(CCC(=O)O)Cc1ccccc1`, the inhibition was 15.3% (inactive).
For `O=[N+]([O-])c1ccc(Sc2cccc[n+]2[O-])c2nonc12`, the inhibition was 93% (active).
In the case of `COc1cc(C(=O)OCC(C)=O)c([N+](=O)[O-])cc1OC`, the inhibition was 0.4% (inactive).
For `CCn1c(C)nc2cc(-c3nc4n(n3)Cc3ccccc3-4)ccc21`, the inhibition was 93% (active).
For `COc1ccc(/C=N/NC(=O)c2ccoc2C)cc1COc1ccc(Cl)cc1`, the inhibition was -42% (inactive).
In the case of `O=C(NCc1ccon1)C1CCC(=O)N(CCc2ccc(Cl)cc2)C1` (stereo unspecified), the inhibition was 6.3% (inactive).
For `CCCn1c(=O)c(Cc2ccccc2)c(O)c2ccccc21`, the inhibition was 6.4% (inactive).
For `O=C(NCCc1ccc(Cl)cc1)C1CCCN1C(=O)Nc1ccccc1` (stereo unspecified), the inhibition was 13.4% (inactive).
In the case of `C/C(=N\NC(=O)NC1CCCCC1)c1ccco1`, the inhibition was -11.6% (inactive).
For `C#CCOc1c(Cl)cc(/C=C2/C(=O)ON=C2C)cc1OC`, the inhibition was 6.6% (inactive).
In the case of `CC(Sc1nnc(N)s1)C(=O)Nc1nccs1` (stereo unspecified), the inhibition was -1.1% (inactive).
In the case of `Cc1nn(C(=O)CCCn2cc([N+](=O)[O-])cn2)c(C)c1Cl`, the inhibition was 16.7% (inactive).
For `COc1ccc(-c2cc(C(F)(F)F)c(C#N)c(SCC(=O)O)n2)cc1`, the inhibition was 9.7% (inactive).
For `COc1ccc(C(=O)N2CCC(n3nccc3NC(=O)C3CC3)CC2)c(OC)c1OC`, the inhibition was 12.7% (inactive).
With `O=C(Cn1nnc(N2CCCC2)n1)N/N=C/c1ccc(Cl)cc1` the inhibition was -2.3% (inactive).
In the case of `CCc1ccc(-c2cc(C)no2)cc1S(=O)(=O)N1CCOc2ccc(C)cc21`, the inhibition was 16.8% (inactive).
For `COc1ccc(S(=O)(=O)N(CC(=O)NCc2ccccn2)Cc2ccccc2)cc1`, the inhibition was -13.2% (inactive).
In the case of `CC1(C)CC(N2CCCCC2)=CC(=[N+]2CCCCC2)C1`, the inhibition was 44.9% (inactive).
In the case of `COC(=O)c1c(NC(=O)c2ccc(OC(C)C)cc2)sc2c1CC(C)(C)NC2(C)C`, the inhibition was 7.3% (inactive).
In the case of `Cc1[nH]n(-c2ccccc2)c(=O)c1-c1ccc(Cl)cc1`, the inhibition was -50.4% (inactive).
For `CN(C)C(=O)c1ccc2c3c(cccc13)CC2`, the inhibition was 17.8% (inactive).
In the case of `CCCCCC(C)NC(=O)c1ccoc1C` (stereo unspecified), the inhibition was 12.6% (inactive).
In the case of `O=C(CN1CCN(C(c2ccccc2)c2ccccc2)CC1)Nc1ccc(N2CCOCC2)cc1`, the inhibition was 6.9% (inactive).
For `COc1cc(/C=C/C(=O)OCC(=O)NC2CC2)cc(S(=O)(=O)N2CCc3ccccc32)c1OC`, the inhibition was 15% (inactive).
With `O=c1cc(O)c2sc(Nc3cccc(C(F)(F)F)c3)nc2[nH]1` the inhibition was 16.5% (inactive).
With `CCn1c(C)c(C(C)=O)c(N2CCN(c3cccc(Cl)c3)CC2)nc1=S` the inhibition was 15.5% (inactive).
For `CCN1CCN(C2=C(NS(=O)(=O)c3ccccc3)C(=O)c3ccccc3C2=O)CC1`, the inhibition was 18.2% (inactive).
In the case of `Cc1ccc(C(=O)Nc2cccc(C(F)(F)F)c2)cc1Nc1ccccn1`, the inhibition was -0.8% (inactive).
For `Cc1ccc(CNC(=O)c2ccc(NC(=O)C3=CSCCO3)cc2)cc1`, the inhibition was 8.2% (inactive).
With `CCc1n(CC(O)COCC2CC=CCC2)c2ccccc2[n+]1C` (stereo unspecified) the inhibition was 55.3% (active).
With `Cc1ccc(-n2c(C)nc3ncnc(-c4ccccc4)c32)cc1` the inhibition was 17.9% (inactive).
In the case of `COc1ccc(N/C(N)=N/c2nc(CSc3nnc(C)s3)cc(=O)[nH]2)cc1`, the inhibition was -37.9% (inactive).
For `c1ccc(-c2noc(-c3ccncc3)n2)nc1`, the inhibition was -43.2% (inactive).
In the case of `Cc1cc(C)c2c(N)c(C(=O)Nc3ncc(C)s3)sc2n1`, the inhibition was 62% (active).
For `CCCCOCC(O)CN1CCN(C(C)=O)CC1` (stereo unspecified), the inhibition was 10.9% (inactive).
In the case of `CCc1c(C)nc2c(C)cccc2c1SCCC#N`, the inhibition was 12.6% (inactive).
For `O=C(NCc1ccccc1F)C1CCCN1C(=O)Nc1cccc(F)c1` (stereo unspecified), the inhibition was -1.7% (inactive).
With `COc1cc(NC(=O)c2ccccc2)c(OC)cc1Cl` the inhibition was -0.5% (inactive).
With `O=c1c(Cl)c(N2CCCCC2)cnn1-c1nc2ccccc2[nH]1` the inhibition was -7.2% (inactive).
In the case of `O=S(=O)(NCc1ccccn1)c1cc(Cl)ccc1Cl`, the inhibition was -6% (inactive).
For `Cc1cccc(C(=O)Nc2nnc(S(=O)(=O)N3CCC(C)CC3)s2)c1`, the inhibition was -3.6% (inactive).
For `CCn1c(SCC(=O)Nc2nc(-c3ccc(C)cc3)cs2)nnc1-c1ccccc1`, the inhibition was 29% (inactive).
For `CCN(CC)c1ccc2cc(C(C)=O)c(=O)oc2c1`, the inhibition was -9.9% (inactive).
With `CCN1CCN(Cc2ccc(NC(=O)c3ccc(C)c(NC(=O)C(=O)c4c[nH]c5ccccc45)c3)cc2C(F)(F)F)CC1` the inhibition was 57% (active).
With `C/C(=C\C#N)n1nc(C)cc1N` the inhibition was 16.8% (inactive).
For `Nc1cc(=O)[nH]c(SCC(=O)Nc2cccc([N+](=O)[O-])c2)n1`, the inhibition was 0.5% (inactive).
For `N#CC12CCCCC1CC1CCCCC1(C#N)N2N` (stereo unspecified), the inhibition was 1.8% (inactive).
For `Cc1ccc(C)c(N(C)C(=O)c2cc3c(=O)[nH]c4ccc(C)cc4c3s2)c1`, the inhibition was -16% (inactive).
For `COc1ccc(OC)c(NC(=O)C2CC(=O)N(c3ccccc3)C2)c1` (stereo unspecified), the inhibition was -11.1% (inactive).
In the case of `Cc1ccc(NC(=O)CSc2ncnc3ccccc23)cc1S(=O)(=O)N1CCCCCC1`, the inhibition was 40.3% (inactive).
For `Oc1ccc(N=Nc2ccc3c(c2)OCCO3)c2ncccc12`, the inhibition was -8.2% (inactive).
In the case of `COc1ccc(-n2c(-c3ccc(C)cc3)n[nH]c2=S)cc1`, the inhibition was -6.4% (inactive).
With `Cc1c(CC(=O)N[C@@H](C)C(=O)O)c(=O)oc2cc3occ(-c4ccccc4)c3cc12` the inhibition was 14% (inactive).
In the case of `N#C/C(=C\Nc1ccc(F)c(Cl)c1)S(=O)(=O)c1ccccn1`, the inhibition was 0.9% (inactive).
For `Cc1cc(/C=N/Nc2nc(N)ncc2[N+](=O)[O-])c(C)n1-c1cccc(C(F)(F)F)c1`, the inhibition was -78.1% (inactive).
With `CCCc1n(CC(O)COCC2CC=CCC2)c2ccccc2[n+]1C` (stereo unspecified) the inhibition was 5.7% (inactive).
In the case of `O=C(Nc1ccc(C(=O)OC2CCCCC2)cc1)c1ccncc1`, the inhibition was 61.2% (active).
In the case of `CCOC(=O)Cc1ccc(NC(=O)c2ccc([N+](=O)[O-])cc2)cc1`, the inhibition was -1.9% (inactive).
With `Cc1ccc(C2/C(=C(/O)c3cnn(-c4ccccc4)c3C)C(=O)C(=O)N2CCN2CCOCC2)o1` (stereo unspecified) the inhibition was -58.4% (inactive).
With `NS(=O)(=O)c1ccc(CCNC(=O)c2ccc3ccccc3n2)cc1` the inhibition was -17.8% (inactive).
With `COc1ccc(-c2nsc3c(N4CCCCC4C)ncnc23)cc1` (stereo unspecified) the inhibition was 86% (active).
In the case of `O=C1/C(=C\c2cccc(O)c2O)SC(=S)N1Cc1ccccc1`, the inhibition was 7.8% (inactive).
With `Nn1cnnc1SCC(=O)Nc1ccc(C2CCCCC2)cc1` the inhibition was -14.6% (inactive).
For `CCC(=O)c1ccccc1OCCN1CCN(Cc2ccccc2)CC1`, the inhibition was 2.5% (inactive).
With `CC(C)CN1CCNC(=O)C1CC(=O)NCCCN1CCCc2ccccc21` (stereo unspecified) the inhibition was 3% (inactive).
In the case of `CCOCCCNC(=O)/C(C#N)=C/c1ccc(C(=O)OC)cc1`, the inhibition was 15.4% (inactive).
For `O=C(NC(=S)Nc1nc2c(s1)CCCC2)c1ccccc1`, the inhibition was -7.3% (inactive).
In the case of `COc1ccc(S(=O)(=O)N2CCCCC2)cc1NC(=O)CN(C)C1CCCCC1`, the inhibition was 8% (inactive).
For `COc1ccccc1NC(=O)c1sc2nc(N3CCOCC3)c3c(c2c1N)CCCC3`, the inhibition was 50% (active).
For `CCOC(=O)N1CCN(C(=O)CSc2nc3c(cnn3-c3ccccc3)c(=O)[nH]2)CC1`, the inhibition was 2.1% (inactive).
For `COCCn1c(Cc2cccn2C)nnc1SCC(=O)NCc1ccc2c(c1)OCO2`, the inhibition was 5.3% (inactive).
With `COc1ccc(-c2cn3c(C)c(C(=O)N4CCN(c5ccccc5F)CC4)sc3n2)cc1` the inhibition was 25.5% (inactive).
For `Cn1c(=O)cc(NCCc2ccccc2)[nH]c1=O`, the inhibition was -8.7% (inactive).
In the case of `CCCNC(=O)CCCN1C(=O)c2ccccc2Sc2ncccc21`, the inhibition was 7.1% (inactive).
In the case of `CCN1C(=O)/C(=C/c2ccc(OCc3ccc(C(=O)O)cc3)c(Cl)c2)NC1=S`, the inhibition was 57.5% (active).
In the case of `CCC1c2ccc(C)n2CCN1C(=O)Nc1cc(Cl)ccc1OC` (stereo unspecified), the inhibition was 13.8% (inactive).
With `CCN(CC)S(=O)(=O)c1ccc(C)c(NC(=O)/C=C/c2cccs2)c1` the inhibition was -13.1% (inactive).
For `CCOC(=O)c1c(NC(=O)CSc2nc3ccccc3c(=O)n2-c2ccc(F)cc2)sc(C(C)=O)c1C`, the inhibition was -19.4% (inactive).
In the case of `c1ccc(CCSc2nccn2-c2ccccc2)cc1`, the inhibition was -141% (inactive).
For `[O-][N+]1=C2CCC/C(=N\O)C2=NC12CCCCC2`, the inhibition was -8.9% (inactive).
In the case of `Cc1cccnc1NC(=O)c1cccc(S(=O)(=O)N2CCCc3ccccc32)c1`, the inhibition was 0.8% (inactive).
In the case of `COc1cc(NC(=O)c2cc3ccccc3cc2OC)ccc1NC(=O)c1cccs1`, the inhibition was 45.8% (inactive).
With `Cc1ccc(S(=O)(=O)NNC(=O)c2ccccc2O)cc1` the inhibition was 8.4% (inactive).
With `CCOC(=O)Cc1c(C)nc(-c2ccccc2)[nH]c1=O` the inhibition was -6.7% (inactive).
With `Cc1ccc(OCC(=O)c2cc(C)n(CC(F)(F)F)c2C)c([N+](=O)[O-])n1` the inhibition was 23% (inactive).
For `N#CC(=C=[N-])c1nc2ccccc2nc1-[n+]1cccc(NC(=O)c2cccs2)c1`, the inhibition was 10% (inactive).
